According to PubChem BioAssay (EPA / NIEHS):
Active and inactive are the calls of the source. Rule for the calls: active = hit-call score of the fitted dose curve at least 0.9, where 1 is the maximum; inactive = score below 0.9.

Assay: ATG_NRF2_ARE_CIS: Attagene CIS-FACTORIAL HepG2 Assay for human Nuclear Factor Erythroid 2 Related Factor 2 (NFR2) response to Antioxidant Response Elements (ARE) (AID 2282992);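 for AC50: reporter mRNA level measured by RT-PCR and capillary electrophoresis fluorescence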
Conditions: HepG2 Attagene ARE/NRF2 reporter, transcription factor activity; actives raise or lower the signal
In short: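 Fluorescence intensity of reporter-specific cDNA fragments, separated by capillary electrophoresis, reflects mRNA induction in transfected HepG2 cells at 24 h. Activity is fitted bidirectionally, DMSO serving as baseline.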

| Compound | outcome | AC50 |
| --- | --- | --- |
| CCCCCCCCCCCCCCCC(=O)OCC | inactive |  |
| CC(C)(C)c1ccc(N)cc1 | inactive |  |
| CC1=CC[C@H]2C[C@@H]1C2(C)C | inactive |  |
| COC(=O)c1cc(Cl)ccc1[N+](=O)[O-] |  | 48 µM (active) |
| C=C(C)[C@H]1CC=C(C)CC1 | inactive |  |
| CC=CC(F)(F)C(F)(F)C(F)(F)F | inactive |  |
| CCCOC(=O)CCCCC(=O)OCCC | inactive |  |
| CCOc1nc(F)cc2nc(S(=O)(=O)Nc3c(Cl)cccc3C(=O)OC)nn12 |  | 27 µM (active) |
| CC(C)=CCC[C@H](C)CCO | inactive |  |
| CCCCCCCCC(=O)OCC |  | 47.4 µM (active) |
| NC(=O)C1CO1 (stereo not given) | inactive |  |
| CC(C)C(=O)C(C)C |  | 27.1 µM (active) |
| CC(=O)OCCC1CCCCC1 | inactive |  |
| COC(F)(F)C(F)(C(F)(F)F)C(F)(F)F | inactive |  |
| O=C(/C=C/C=C/c1ccc2c(c1)OCO2)N1CCCCC1 |  | 47.4 µM (active) |
| C=CC(C)(C)C | inactive |  |
| C=C(C)[C@@H]1CCC2=CCC[C@@H](C)[C@]2(C)C1 |  | 87.3 µM (active) |
| C=CC(C)(CCC=C(C)C)OC(=O)C(C)C (stereo not given) |  | 100 µM (active) |

| Compound | outcome | AC50 |
| --- | --- | --- |
| COC(=O)c1sccc1S(N)(=O)=O | inactive |  |
| Cc1cccc(C(=O)O)c1 | inactive |  |
| CCOC(F)(F)C(F)(F)C(F)(F)C(F)(F)F | inactive |  |
| O=[N+]([O-])c1ccc(CO)cc1 | inactive |  |
| c1c[nH]cn1 | inactive |  |
| O=S(=O)(O)c1ccccc1C=Cc1ccc(-c2ccc(C=Cc3ccccc3S(=O)(=O)O)cc2)cc1 | inactive |  |
| CC=CC(=O)N(CC)c1ccccc1C | inactive |  |
| CCC(C)OC(=O)c1ccc(O)cc1 (stereo not given) |  | 100 µM (active) |
| CC1(C)S[C@@H]2[C@H](NC(=O)COc3ccccc3)C(=O)N2[C@H]1C(=O)O | inactive |  |
| CCO[Si](C)(OCC)OCC | inactive |  |
| CCCCCCCCCCc1ccccc1 | inactive |  |
| Clc1nc2ccccc2s1 | inactive |  |
| CCN(Cc1cccc(S(=O)(=O)O)c1)c1ccc(C(=C2C=CC(=[N+](CC)Cc3cccc(S(=O)(=O)[O-])c3)C=C2)c2ccccc2)cc1 |  | 112 µM (active) |
| O=CC1CC1 | inactive |  |
| Cc1ccccc1C | inactive |  |
| Nc1cccc(C(F)(F)F)c1 | inactive |  |
| Cc1cc(C)c(C)c(C)c1 | inactive |  |

Assay: ATG_Oct_MLP_CIS: Attagene CIS-FACTORIAL HepG2 Assay for human Octamer-Binding Transcription Factor (Oct) (AID 2282993)
Conditions: HepG2 Attagene cis-factorial Oct reporter, mRNA; actives raise or lower the signal
In short: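 Transient MRTU transfection of HepG2 → 24 h compound treatment → RNA isolation, reverse transcription, PCR → 6-FAM primer extension, HpaI digest → capillary electrophoresis. Activity fitted both directions against DMSO.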

| Compound | outcome | AC50 |
| --- | --- | --- |
| CC[C@H]1OC(=O)[C@H](C)[C@@H](O[C@H]2C[C@@](C)(OC)[C@@H](O)[C@H](C)O2)[C@H](C)[C@@H](O[C@@H]2O[C@H](C)C[C@H](N(C)C)[C@H]2O)[C@](C)(O)C[C@@H](C)C(=NOCOCCOC)[C@H](C)[C@@H](O)[C@]1(C)O | inactive |  |
| CCCCCCCCCCCCCCCC(=O)OCC | inactive |  |
| CC(C)(C)c1ccc(N)cc1 | inactive |  |
| CC1=CC[C@H]2C[C@@H]1C2(C)C | inactive |  |
| CCCCCCCC/C=C\CCCCCCCC(=O)OCCO | inactive |  |
| COC(=O)c1cc(Cl)ccc1[N+](=O)[O-] | inactive |  |
| C=C(C)[C@H]1CC=C(C)CC1 | inactive |  |
| CC=CC(F)(F)C(F)(F)C(F)(F)F | inactive |  |
| CCCOC(=O)CCCCC(=O)OCCC | inactive |  |
| CCOc1nc(F)cc2nc(S(=O)(=O)Nc3c(Cl)cccc3C(=O)OC)nn12 | inactive |  |
| CC(C)=CCC[C@H](C)CCO | inactive |  |
| CCCCCCCCC(=O)OCC | inactive |  |
| NC(=O)C1CO1 (stereo not given) | inactive |  |
| C[Si](C)(CCCN)O[Si](C)(C)CCCN | inactive |  |
| C=C1[C@H]2CC[C@@H]3[C@H]2C(C)(C)CCC[C@]13C | inactive |  |
| O=C(O)CC(C(=O)O)C(CC(=O)O)C(=O)O (stereo not given) | inactive |  |
| CC(C)C(=O)C(C)C |  | 29.2 µM (active) |
| CC(=O)OCCC1CCCCC1 | inactive |  |
| COC(F)(F)C(F)(C(F)(F)F)C(F)(F)F | inactive |  |
| O=C(/C=C/C=C/c1ccc2c(c1)OCO2)N1CCCCC1 | inactive |  |

| Compound | outcome | AC50 |
| --- | --- | --- |
| C=CC(C)(C)C | inactive |  |
| C=C(C)[C@@H]1CCC2=CCC[C@@H](C)[C@]2(C)C1 | inactive |  |
| C=CC(C)(CCC=C(C)C)OC(=O)C(C)C (stereo not given) | inactive |  |
| COC(=O)c1sccc1S(N)(=O)=O | inactive |  |
| Cc1cccc(C(=O)O)c1 | inactive |  |
| CCOC(F)(F)C(F)(F)C(F)(F)C(F)(F)F | inactive |  |
| O=[N+]([O-])c1ccc(CO)cc1 | inactive |  |
| c1c[nH]cn1 | inactive |  |
| O=S(=O)(O)c1ccccc1C=Cc1ccc(-c2ccc(C=Cc3ccccc3S(=O)(=O)O)cc2)cc1 | inactive |  |
| CC=CC(=O)N(CC)c1ccccc1C | inactive |  |
| CCC(C)OC(=O)c1ccc(O)cc1 (stereo not given) | inactive |  |
| CC1(C)S[C@@H]2[C@H](NC(=O)COc3ccccc3)C(=O)N2[C@H]1C(=O)O | inactive |  |
| CCO[Si](C)(OCC)OCC | inactive |  |
| CCCCCCCCCCc1ccccc1 |  | 53.6 µM (active) |
| Clc1nc2ccccc2s1 | inactive |  |
| CCN(Cc1cccc(S(=O)(=O)O)c1)c1ccc(C(=C2C=CC(=[N+](CC)Cc3cccc(S(=O)(=O)[O-])c3)C=C2)c2ccccc2)cc1 | inactive |  |
| O=CC1CC1 | inactive |  |
| Cc1ccccc1C | inactive |  |
| Nc1cccc(C(F)(F)F)c1 | inactive |  |
| Cc1cc(C)c(C)c(C)c1 | inactive |  |
